Among the data in PubChem BioAssay AID504847 (National Center for Advancing Translational Sciences (NCATS), 2011) are max response, negative = inhibition and Potency values, retold here.

Several values for one entry are separate records, joined by “and”; a condition that tells them apart may be missing. Equal values may be shown once. The whole screen tested about 400,000 compounds, of which about 3,700 (0.93%) were called active. Inconclusive results (about 3%) are left out. The entries come from a sample that favours actives as a whole. Values without a mark were called inactive. Calls come from the whole dose curve; as a rule, active = well fitted inhibition curve with a large enough effect; inconclusive = small, poorly fitted or top-dose-only effect, or another doubt; inactive = no such curve, though single readings can be large or run the other way.
% is set by controls: 0 for no effect and ±100 for the full control effect; potency is the fitted concentration of half-maximal effect.

Chain of Vitamin D3 receptor (Homo sapiens) (P11473 whole entry, looked up): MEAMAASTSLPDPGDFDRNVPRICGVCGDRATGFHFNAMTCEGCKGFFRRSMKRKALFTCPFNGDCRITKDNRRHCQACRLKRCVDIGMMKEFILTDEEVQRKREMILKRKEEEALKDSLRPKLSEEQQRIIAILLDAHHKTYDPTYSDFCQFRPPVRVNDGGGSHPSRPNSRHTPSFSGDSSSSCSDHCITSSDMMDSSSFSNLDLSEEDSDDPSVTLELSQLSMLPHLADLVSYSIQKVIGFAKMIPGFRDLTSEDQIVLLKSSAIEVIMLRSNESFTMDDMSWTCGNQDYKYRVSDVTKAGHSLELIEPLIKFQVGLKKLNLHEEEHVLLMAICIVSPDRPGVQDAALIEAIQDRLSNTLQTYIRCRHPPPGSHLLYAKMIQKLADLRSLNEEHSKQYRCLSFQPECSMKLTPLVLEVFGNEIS

For the assay, the target named is Vitamin D3 receptor (Homo sapiens) (UniProt P11473). In words: Inhibitors of the vitamin D receptor (VDR): qHTS. Particulars: VDR-SRC2-3 peptide fluorescence polarization, 2 h; max response, negative = inhibition: hits give low values. An outline of the steps:
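Signal is fluorescence polarization, reporting how far test compounds block the interaction of VDR with the SRC2-3 coregulator peptide after a 2 h room-temperature incubation.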
A general note: Quantitative high-throughput screening tests each substance at several concentrations.
In the case of `COC(=O)c1sc(N2CCN(Cc3ccccc3)CC2)nc1N`, the max response, negative = inhibition was 1.38%. As to `C=C(C(C)=O)C(O)c1cccs1` (configuration not stated), the max response, negative = inhibition is -7.76%. With `O=C(Nc1cc(C(=O)Nc2ccc(S(=O)(=O)O)cc2)cc(C(=O)Nc2ccc(S(=O)(=O)O)cc2)c1)Nc1cc(C(=O)Nc2ccc(S(=O)(=O)O)cc2)cc(C(=O)Nc2ccc(S(=O)(=O)O)cc2)c1`, the max response, negative = inhibition is 4.66%.

Regarding `O=C(Nc1cccc2cccnc12)C(F)(F)F`, the max response, negative = inhibition is 3.86%. Regarding `CN(C)C(=S)N=c1ssc(=S)n1Cc1ccco1`, the Potency is 44.7 µM (active).

Take `Nc1ccc2c(c1)C(=Cc1cccnc1)c1ccccc1-2`: the max response, negative = inhibition was -7.1%. In the case of `CCN1C(=O)c2ccccc2Sc2ccc(NC(=O)Cc3ccc(OC)cc3)cc21`, the max response, negative = inhibition was 7.46%.

Consider `N#Cc1ccccc1-n1c(N)c(C(=O)N2CCCC2)sc1=S`, for which the Potency was 50.1 µM (active).

Consider `Cc1cc(C(=O)NNS(=O)(=O)c2ccccc2C(F)(F)F)nn1C(C)(C)C`, for which the max response, negative = inhibition was 3.25%. In the case of `O=C(CC1N=C2c3ccccc3N=C(SCc3cccc(Cl)c3)N2C1=O)NCc1ccc2c(c1)OCO2` (configuration not stated), the max response, negative = inhibition was 13.3%. Consider `CC1CCN(C(=S)c2cccc(O)c2)CC1`, for which the max response, negative = inhibition is -26.6%. `COc1cc(CNC2CCCC2)c(Br)cc1OCc1ccccc1`: the max response, negative = inhibition was 18.9%.

For the compound `Cc1c(S(=O)(=O)O)oc2c1C(=O)C(=O)c1c-2ccc2c1CCCC2(C)C`, the Potency was 8.91 µM (active). For the compound `CSc1nnc(NC(=O)c2nc(S(=O)(=O)Cc3ccc(C)cc3)ncc2Cl)s1`, the Potency is 11.2 µM (active). The same measure, in the same setting: under `Cn1c(=O)[nH]c(=O)c2c1[nH]c(=S)n2Cc1ccccc1` stands 89.1 µM (active). Regarding `COc1ccccc1N1CCN(c2ncnc3sc(C)c(-c4ccccc4)c23)CC1`, the max response, negative = inhibition was 9.44%. In the case of `CCOc1ccc(-c2cc3nc(C4CCN(C(=O)OC(C)(C)C)CC4)c(C(=O)Nc4ccc(C(=O)OC)cc4)cn3n2)cc1`, the max response, negative = inhibition is -12.8%. `FC(F)(F)c1ccccc1-c1nc(-n2ccnc2)c2ccccc2n1`: the Potency is 50.1 µM (active).

Regarding `CCn1c(SC)nc(O)c(C(c2ccc(OC)c(O)c2)c2c(O)nc(SC)n(CC)c2=O)c1=O`, the Potency was 35.5 µM (active). As for `COc1ccc(OCCCn2c(C)nc3cc(C)c(C)cc32)cc1`, the max response, negative = inhibition is 10%. Take `C#CC(C)(CC)NC(=O)Cn1nnc(-c2ccc(OCc3c(F)cccc3Cl)cc2)n1` (configuration not stated): the max response, negative = inhibition is 15.5%. In the case of `Cc1ccc(C)c(NC(=O)C2CCCN(S(=O)(=O)c3cn(C)cn3)C2)c1` (configuration not stated), the max response, negative = inhibition is 2.5%. `COc1ccc(-c2cc(C(=O)NC(C(=O)O)C(C)C)c(C)o2)cc1OC` (configuration not stated): the max response, negative = inhibition was -0.859%. In the case of `CCN1CCN(c2cc(C)c3cc(NC(=O)c4cc(Cl)ccc4OC)ccc3n2)CC1`, the max response, negative = inhibition was -8.13%. Consider `CCOC(=O)c1c(NC(=O)C2(C)Cc3ccccc3C(=O)O2)sc2c1CCCC2` (configuration not stated), for which the Potency was 79.4 µM (active). With `Cc1cccc(C(=O)N2CCc3cc(CNC(=O)Cc4ccc(F)cc4)ccc32)c1`, the max response, negative = inhibition is 6.68%. As for `CO/N=C(\C(=O)N[C@@H]1C(=O)N2C(C(=O)O)=C(COC(C)=O)CS[C@H]12)c1csc(N)n1` (stereo in doubt), the max response, negative = inhibition was -16.4% and -7.75% and -25.8%. Take `CCOC(=O)c1sc(NC(=O)CSc2nc(C)cc(C(F)(F)F)n2)c(C#N)c1C`: the Potency is 28.2 µM (active). In the case of `CCOCCCNC(=O)c1cn(CC)c2ccc(S(=O)(=O)N3CCc4ccccc4C3)cc2c1=O`, the max response, negative = inhibition is -6.66%. `Cc1ccc(NC(=O)C2CCN(S(=O)(=O)c3cc(-c4noc(C)n4)ccc3C)CC2)c(C)c1`: the max response, negative = inhibition is 14.7%.

As to `COc1ccccc1N1CCN(/N=C\C(Br)=C\c2ccccc2)CC1`, the Potency is 44.7 µM (active). As for `O=C(O)CCCN1C(=O)c2ccccc2Sc2ncccc21`, the max response, negative = inhibition was 23.5%.

With `CC(=O)c1ccccc1NC(=O)C1CC(=O)N(c2ccc3c(c2)OCCO3)C1` (configuration not stated), the max response, negative = inhibition is 0.279%. Turning to `N#Cc1ccccc1Cn1cnc2nc3c(cc2c1=O)CCCC3`, the max response, negative = inhibition was -2.58%. As for `CCc1cc2c(cc3c(=O)n(CC(=O)NCCc4ccc(OC)c(OC)c4)ncn32)s1`, the max response, negative = inhibition was 14.2%.

For the compound `O=[N+]([O-])c1ccccc1S(=O)(=O)Nc1cccc2cccnc12`, the max response, negative = inhibition is 0.987% and -18.8%. For the compound `C[C@@H]1C[C@H]2[C@@H]3C[C@H](F)C4=CC(=O)C=C[C@@]4(C)[C@]3(F)[C@H](O)C[C@]2(C)[C@@]1(O)C(=O)CO`, the max response, negative = inhibition was -2.08%.

In the case of `CCn1c(CNC(=O)c2ccc(OC)c(OC)c2)nnc1SCC(=O)Nc1ccccc1`, the max response, negative = inhibition is 2.26%. On to `Nc1scc[n+]1Cc1cccc2cccnc12`, for which the max response, negative = inhibition is 4.69%. Turning to `CCCCCCCC[C@@H](O)/C=C/C=C/C=C\[C@@H](O)CCCC(=O)O`, the max response, negative = inhibition is 10.9%.

Take `CC(C)CC(=O)NC(=S)Nc1cc(C(=O)O)ccc1Cl`: the max response, negative = inhibition is -4.96%.

Regarding `Cc1cc(NC(=O)c2ccc(-c3ccc(Cl)cc3)o2)cc(-c2nc3ncccc3o2)c1O`, the max response, negative = inhibition is -16%. `CCOC(=O)c1ccc(NC2=CC(c3ccc(OCC)cc3)N(c3ccc(C(=O)OCC)cc3)C2=O)cc1` (configuration not stated): the Potency was 28.2 µM (active).

Regarding `COc1ccc(C2(C#N)CCC(C(=O)O)CC2)cc1OC1CCCC1` (configuration not stated), the max response, negative = inhibition was 5.35%.

In the case of `Cc1ccc(C)c(N2CCN(S(=O)(=O)c3ccc4c(c3)C(C(C)C)C(=O)N4)CC2)c1` (configuration not stated), the max response, negative = inhibition was 8%.

For the compound `C[C@]12CC[C@@H]3c4ccc(O)cc4C[C@@H](CCCCCCCCCS(=O)CCCC(F)(F)C(F)(F)F)C3[C@@H]1CC[C@@H]2O` (some centres not stated), the max response, negative = inhibition is -2.01%.

With `CCOc1cccc(CC(=O)N2CCc3c([nH]c4ccccc34)C2c2ccc(F)cc2)c1OCC` (configuration not stated), the max response, negative = inhibition was 6.55%. As for `Cc1cccn2c(=O)c(/C=C(\C#N)C(N)=O)c(N3CCCCCC3)nc12`, the max response, negative = inhibition is -6.66%. For `COCCNC(=O)c1ccc2c(c1)N(Cc1cccc(Cl)c1)C(=O)c1ccccc1S2(=O)=O`, the max response, negative = inhibition was 5.24%. `COc1ccc(CNC(=O)COCc2cc(-c3cccs3)on2)cc1OC`: the max response, negative = inhibition is 16.9%.

On to `COCCOC(=O)c1sc(=S)n(CCOC)c1N`, for which the max response, negative = inhibition was -9.87%. Consider `CCC1CN(S(=O)(=O)c2cc(-c3cc(C)no3)ccc2C)c2cc(C)ccc2O1` (configuration not stated), for which the max response, negative = inhibition is 10.7%.
